# Only a selection was taken, and hits are over-represented in it overall.
# nsP2pro primary: blocks chikungunya virus nsP2 protease peptide cleavage; FRET peptide cleavage, nsP2pro, fluorescence 1 h; Potency, µM (titrated, usually from 24.9 µM), hits mostly inhibitors; 31,000 compounds, 1.1% hits; note: nearly all actives have a fitted effect of over 60% in size
# Target sequence (Q8JUX6 whole entry, looked up): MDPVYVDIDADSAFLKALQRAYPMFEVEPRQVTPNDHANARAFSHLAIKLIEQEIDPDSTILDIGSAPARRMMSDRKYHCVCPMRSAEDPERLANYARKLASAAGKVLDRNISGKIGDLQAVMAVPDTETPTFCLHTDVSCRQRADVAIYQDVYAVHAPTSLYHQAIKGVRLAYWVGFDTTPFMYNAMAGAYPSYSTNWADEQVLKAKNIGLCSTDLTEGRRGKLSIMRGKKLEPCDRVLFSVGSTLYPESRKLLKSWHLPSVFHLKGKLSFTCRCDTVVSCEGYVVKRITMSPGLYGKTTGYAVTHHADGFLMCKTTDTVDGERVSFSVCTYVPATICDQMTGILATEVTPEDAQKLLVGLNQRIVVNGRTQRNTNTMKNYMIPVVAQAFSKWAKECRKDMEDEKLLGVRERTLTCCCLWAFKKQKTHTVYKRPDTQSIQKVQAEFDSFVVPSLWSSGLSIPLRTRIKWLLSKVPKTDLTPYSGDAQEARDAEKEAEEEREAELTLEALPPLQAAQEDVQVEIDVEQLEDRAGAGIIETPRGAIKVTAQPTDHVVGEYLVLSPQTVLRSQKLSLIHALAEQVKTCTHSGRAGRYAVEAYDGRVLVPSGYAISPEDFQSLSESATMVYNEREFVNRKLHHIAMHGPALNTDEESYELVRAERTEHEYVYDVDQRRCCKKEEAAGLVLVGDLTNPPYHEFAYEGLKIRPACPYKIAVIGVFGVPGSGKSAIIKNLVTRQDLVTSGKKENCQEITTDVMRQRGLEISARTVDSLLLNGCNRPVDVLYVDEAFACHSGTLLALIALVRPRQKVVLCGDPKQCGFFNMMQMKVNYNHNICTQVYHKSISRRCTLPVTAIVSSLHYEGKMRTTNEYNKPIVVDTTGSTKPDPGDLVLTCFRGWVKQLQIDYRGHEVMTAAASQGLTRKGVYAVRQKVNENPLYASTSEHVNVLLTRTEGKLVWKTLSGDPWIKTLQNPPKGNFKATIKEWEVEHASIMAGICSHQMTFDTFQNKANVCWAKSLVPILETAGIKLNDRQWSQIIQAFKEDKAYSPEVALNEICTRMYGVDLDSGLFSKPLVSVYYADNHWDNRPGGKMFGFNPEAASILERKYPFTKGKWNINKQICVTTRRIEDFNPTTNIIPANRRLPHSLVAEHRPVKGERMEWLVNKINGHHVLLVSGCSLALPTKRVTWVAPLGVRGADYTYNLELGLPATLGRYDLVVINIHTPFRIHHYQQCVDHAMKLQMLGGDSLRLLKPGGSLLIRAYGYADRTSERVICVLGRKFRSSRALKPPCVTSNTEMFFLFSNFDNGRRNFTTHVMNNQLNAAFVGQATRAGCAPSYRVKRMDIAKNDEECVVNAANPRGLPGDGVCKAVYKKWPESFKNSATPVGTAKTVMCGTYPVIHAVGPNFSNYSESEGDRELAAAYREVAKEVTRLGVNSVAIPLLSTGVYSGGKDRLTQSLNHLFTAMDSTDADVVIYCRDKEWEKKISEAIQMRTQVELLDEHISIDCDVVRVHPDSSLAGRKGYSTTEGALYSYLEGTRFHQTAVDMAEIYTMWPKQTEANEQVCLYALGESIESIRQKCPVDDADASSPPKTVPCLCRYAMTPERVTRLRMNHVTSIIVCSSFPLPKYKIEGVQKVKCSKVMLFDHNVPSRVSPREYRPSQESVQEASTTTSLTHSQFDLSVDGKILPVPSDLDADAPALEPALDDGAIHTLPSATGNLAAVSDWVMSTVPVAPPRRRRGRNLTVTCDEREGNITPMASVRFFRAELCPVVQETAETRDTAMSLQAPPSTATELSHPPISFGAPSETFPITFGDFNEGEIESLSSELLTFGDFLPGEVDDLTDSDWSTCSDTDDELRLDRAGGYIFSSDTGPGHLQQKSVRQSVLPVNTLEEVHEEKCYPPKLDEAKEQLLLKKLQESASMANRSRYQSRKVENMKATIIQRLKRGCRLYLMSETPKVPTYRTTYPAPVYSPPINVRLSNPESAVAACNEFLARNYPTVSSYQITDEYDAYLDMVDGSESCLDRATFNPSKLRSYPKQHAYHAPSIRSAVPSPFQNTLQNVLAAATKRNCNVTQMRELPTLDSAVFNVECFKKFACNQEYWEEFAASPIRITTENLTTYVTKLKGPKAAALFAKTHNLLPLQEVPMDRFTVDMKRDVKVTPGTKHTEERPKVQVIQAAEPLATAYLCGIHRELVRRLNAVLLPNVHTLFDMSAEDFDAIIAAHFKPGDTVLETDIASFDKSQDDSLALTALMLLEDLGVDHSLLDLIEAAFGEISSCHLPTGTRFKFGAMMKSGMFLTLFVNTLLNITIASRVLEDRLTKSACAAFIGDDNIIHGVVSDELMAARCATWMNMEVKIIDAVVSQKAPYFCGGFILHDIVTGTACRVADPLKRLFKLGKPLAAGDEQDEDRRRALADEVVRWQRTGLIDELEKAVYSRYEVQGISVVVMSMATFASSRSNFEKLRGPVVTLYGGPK
#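 Recombinant nsP2pro (150 nM) was preincubated with compound 15 min at room temperature in 10 mM Tris-HCl pH 8.0, 0.01% Tween 20. Peptide 2 FRET substrate (2.5 uM) was then added and fluorescence read after 1 h. Seven-point series, up to 25 uM.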
# CHIKV nsP2 cell: secondary cell-based test for CHIKV nsP2 protease inhibitors; shares compounds with nsP2pro primary; 450 compounds, 10% hits; Potency, µM (highest dose often 51.1 µM), most hits filed as inhibitors; cell-based CHIKV nsP2 protease reporter assay; note: nearly all actives have a fitted effect of over 70% in size
# NSP2 full ctr: selectivity test for CHIKV nsP2 protease inhibitors: full-length NSP2 | shares compounds with nsP2pro primary | Full-length CHIKV NSP2 protease enzymatic counterscreen | Potency, µM (titrated, usually from 50.7 µM), hits mostly inhibitors | 410 compounds, 39% hits | AID 1964101; note: nearly all actives have a fitted effect of over 65% in size
# Furin counterscr: selectivity counter-screen for CHIKV nsP2 protease inhibitors: human furin | shares compounds with nsP2pro primary | Recombinant human furin enzymatic counterscreen, fluorogenic substrate | Potency, µM (top dose mostly 50.6 µM), usual class: inhibitors | 410 compounds, 6% hits | AID 1964102
# nsP2 NS23 pep: blocks CHIKV nsP2 protease cleavage of endogenous NS2/3 peptide | shares compounds with nsP2pro primary | Purified CHIKV nsP2 protease, endogenous NS2/3 peptide cleavage | Potency, µM (series often up to 51 µM), actives largely listed as inhibitors | 410 compounds, 34% hits | AID 1964103; note: nearly all actives have a fitted effect of over 55% in size
# Papain counter: inhibits papain in a CHIKV nsP2 protease selectivity counterscreen. shares compounds with nsP2pro primary. purified papain protease activity, enzymatic inhibition. Potency, µM (doses to about 51 µM), hits mostly inhibitors. 410 compounds, 5% hits. AID 1964104
# nsP2pro conf qHTS: CHIKV nsP2 protease inhibition, confirmatory qHTS; 410 compounds, 43% hits; AID 1964105; Potency, µM (doses to about 25.5 µM), most hits filed as inhibitors; CHIKV nsP2 protease enzymatic activity, qHTS; shares compounds with nsP2pro primary; note: nearly all actives have a fitted effect of over 75% in size
# HCV NS3 counter: selectivity counter-screen for CHIKV nsP2 protease inhibitors: HCV NS3/4A | shares compounds with nsP2pro primary | AID 1964106 | 410 compounds, 20% hits | Potency, µM (highest dose often 50.9 µM), usual class: inhibitors | HCV NS3/4A protease biochemical counterscreen; note: nearly all actives have a fitted effect of over 55% in size
# Numbers stand for hits; . = inactive; ? = inconclusive; ! = not confirmed by another sample. Calls come from the whole dose curve.
SMILES,nsP2pro primary,others
[2H]C([2H])([2H])C(O)(CCO[C@@H](C)[C@H]1CC[C@H]2/C(=C/C=C3\C[C@@H](O)C[C@H](O)C3=C)CCC[C@]12C)C([2H])([2H])[2H],.,
Cc1nc(CCN(C)c2ncnc3ccc(-c4ccc5c(c4)OCO5)cc23)cs1,.,
Cc1ccc(-c2cc(C(=O)NCc3cccs3)nn3cnnc23)cc1,.,
CN1CCc2cc(Nc3ncc(C4CC4)c(NCCCNC(=O)C4CCC4)n3)ccc2C1,.,
CCCCCCCCCCCCNCCNCCNCC(=O)O,.,
CCCn1cc(-c2ccnc(NC3CCN(Cc4cccnc4)CC3)n2)c(C)n1,.,
C=CCCCCCCCCC(=O)O,4.3µM,CHIKV nsP2 cell=.;NSP2 full ctr=1.4µM;Furin counterscr=?;nsP2 NS23 pep=?;Papain counter=?;nsP2pro conf qHTS=2.2µM;HCV NS3 counter=.
Cc1ccc(-c2cc(C(=O)Nc3ccc(-n4cccn4)cc3)c3ccccc3n2)cc1C,.,
O=C1COCC2(CN(c3ccc(C(F)(F)F)cn3)C2)CN1c1ccc(F)cc1,.,
COC(=O)C1CCc2sc(NC(=O)Cc3ccccc3)c(C(=O)Nc3ccc(Cl)cc3)c21 (stereo not given),.,
O=C(OCc1ccccc1)N1CCOCC12CCN(Cc1c[nH]c3ccccc13)CC2,.,
O=C(CN1CCCCC1)N1CCCC(N2CCN(Cc3ccc4c(c3)OCO4)CC2)C1 (stereo not given),.,
O=C(NCc1ccc(F)c(F)c1)C1CN(C2CCCC2)C(=O)N1 (stereo not given),.,
O=C(Cc1cccn1-c1ccc(F)cc1)N1CCCCC1,.,
COc1cccc(S(=O)(=O)Nc2cnccc2C(=O)Nc2nc(-c3ccccc3)cs2)c1,.,
Cn1c(=O)cc(N2CCC[C@@H](N)C2)n(Cc2ccccc2C#N)c1=O,.,
Cc1cc(C)nc(NC(=S)N2CCN(c3ccc(Cl)c(Cl)c3)CC2)c1,.,
N#Cc1c(N2C[C@@H]3NCCO[C@H]3C2)c(F)cc2c(=O)c(C(=O)O)cn(C3CC3)c12,.,
O=C(c1ccco1)N1CCN(C(=O)c2cnn(-c3cccc(F)c3)c2C2CCNCC2)CC1,.,
Cc1ccccc1-c1ccc(=O)n(CC(=O)NCCc2ccccc2)n1,.,
CC(=O)N1CCN(c2nc3c(s2)CC(C(=O)Nc2cc(Cl)ccc2F)CC3)CC1 (stereo not given),.,
Cc1cccc2c3c(ccc12)C1=C(C(=O)C3=O)[C@@H](C)CO1,?,CHIKV nsP2 cell=.;NSP2 full ctr=10.3µM;Furin counterscr=.;nsP2 NS23 pep=?;Papain counter=?;nsP2pro conf qHTS=10µM;HCV NS3 counter=.
Cc1ccc(C(=O)N2CCN(c3ccc([N+](=O)[O-])cc3)CC2)cc1Cl,.,
N=C(N)c1ccc2nc(-c3cc(CC(=O)NC(CC(=O)O)C(=O)O)cc(-c4cc(S(N)(=O)=O)ccc4O)c3O)[nH]c2c1 (stereo not given),.,
C/C=C/C=C/C(=O)OC1CC/C=C/C(O)C(O)C(CCC)OC1=O (stereo not given),?,CHIKV nsP2 cell=.;NSP2 full ctr=.;Furin counterscr=.;nsP2 NS23 pep=.;Papain counter=?;nsP2pro conf qHTS=.;HCV NS3 counter=.
SMILES,nsP2pro primary,others
CC1(C)[C@@H](O)CC[C@]2(C)[C@H]3CC=C4[C@@H]5C[C@](C)(C(=O)O)CC[C@]5(C)CC[C@@]4(C)[C@]3(C)CC[C@@H]12,.,
COc1ccc(NC(=O)c2[nH]c(C)c(C(C)=O)c2C)cc1[S+](=O)([O-])Nc1ccccc1C#N,.,
Cc1cc(-c2nnc3n2CCCCC3)c(C)n1-c1ccncc1,.,
CN1CCC[C@@H]1Cc1c[nH]c2ccc(CCS(=O)(=O)c3ccccc3)cc12,.,
Nc1nc2c(s1)C(c1ccccc1Cl)CC(=O)N2 (stereo not given),10µM!,CHIKV nsP2 cell=.;NSP2 full ctr=1.6µM;Furin counterscr=.;nsP2 NS23 pep=3.7µM;Papain counter=.;nsP2pro conf qHTS=4µM;HCV NS3 counter=.
O=S(=O)(Nc1nccs1)c1ccc(NCc2cccc(Br)c2O)cc1,.,
CNC(=O)Oc1ccc2c(c1)[C@]1(C)CCN(C)[C@@H]1N2C,4.4µM!,CHIKV nsP2 cell=.;NSP2 full ctr=.;Furin counterscr=.;nsP2 NS23 pep=.;Papain counter=.;nsP2pro conf qHTS=?;HCV NS3 counter=.
O=S(=O)(NCc1ccccc1F)c1ccc(O)c2ncccc12,.,
O=S(=O)(Nc1ccccc1)c1ccc(NCc2ccc(Br)cc2O)cc1,.,
CCn1c(-c2nc3cc(C(=O)N4CCC[C@@H](N)C4)cc(OC)c3n2C)cc2ccccc21,.,
COc1ccc(C(=O)Nc2nc(-c3ccccc3)cs2)c(NS(=O)(=O)c2ccc(C)cc2)c1,.,
O=[N+]([O-])c1cc(S(=O)(=O)Nc2ccc(O)c3ccccc23)ccc1Cl,5µM,CHIKV nsP2 cell=?;NSP2 full ctr=16µM;Furin counterscr=.;nsP2 NS23 pep=12µM;Papain counter=?;nsP2pro conf qHTS=5.7µM;HCV NS3 counter=.
Cc1ccc(-c2nc3ccccn3c2Nc2ccc3c(c2)OCO3)o1,.,
CC1CCCCCCCc2cc(O)cc(O)c2C(=O)O1 (stereo not given),.,
O=C(N[C@H](CO)[C@H](O)c1ccc([N+](=O)[O-])cc1)C(Cl)Cl,.,
CSC(Cc1ccc(Cl)cc1)C(=O)Nc1ccc(Cl)cc1C(=O)O (stereo not given),.,
COc1ccc(COC(=O)C2=C(C)NC(=O)CC2c2cccc(Cl)c2Cl)cc1 (stereo not given),.,
O=C(O)c1ccc(-n2cccc2/C=C2\SC(=O)N(Cc3ccc(F)cc3)C2=O)cc1,.,
C/C(=N\N=C(N)N)c1ccc(NC(=O)Nc2ccc(/C(C)=N/N=C(N)N)cc2)cc1,8.8µM,CHIKV nsP2 cell=.;NSP2 full ctr=16µM;Furin counterscr=16µM;nsP2 NS23 pep=29µM;Papain counter=?;nsP2pro conf qHTS=9µM;HCV NS3 counter=18µM
CC1=C(O)C(=O)C=C2C1=CC=C1[C@@]2(C)CC[C@@]2(C)[C@@H]3C[C@](C)(C(=O)O)CC[C@]3(C)CC[C@]12C,4.4µM!,CHIKV nsP2 cell=?;NSP2 full ctr=16µM;Furin counterscr=?;nsP2 NS23 pep=4.6µM;Papain counter=?;nsP2pro conf qHTS=1.8µM;HCV NS3 counter=21µM
C=Cc1cc2oc(-c3ccc(O)c(F)c3)nc2cc1O,.,
Cn1cc(-c2cnc(Nc3ccc(F)cc3)c3c2CCO3)cn1,.,
C[C@]12C=CC(=O)C=C1CC[C@@H]1[C@@H]2[C@@H](O)C[C@@]2(C)[C@H]1CC[C@]2(O)C(=O)COC(=O)c1cccc(S(=O)(=O)O)c1,.,
Cc1nn(CCC#N)c(C)c1[C@@H]1C=C[C@@H](NCc2ccc(C(C)C)cc2)C1,?,CHIKV nsP2 cell=.;NSP2 full ctr=5.95µM;Furin counterscr=.;nsP2 NS23 pep=16.8µM;Papain counter=.;nsP2pro conf qHTS=11.6µM;HCV NS3 counter=4.21µM
